Test results from PubChem BioAssay (NCATS).
Inconclusive results are not listed. The source made the active and inactive calls. Unless noted, calls follow the shape of the full dose curve.

Assays:
[1] = molecular target: Cytochrome P450 3A4 (Homo sapiens) (UniProt P08684); assay: qHTS Assay for Inhibitors and Substrates of Cytochrome P450 3A4 (AID 884; active = well fitted curve in the direction sought with a large enough effect; an effect the other way counts as inactive or inconclusive; also: % is scaled to controls: 0 for no effect and ±100 for the full control effect; nearly all actives have a fitted effect of over 50% in size)
How it was run: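 Luminescent readout of luciferin produced by CYP3A4 (20 nM) dealkylation of Luciferin-PPXE, 25 uM (its KM). NADPH-driven reaction ran 60 min at RT after 10 min compound preincubation; data scaled to 57 uM ketoconazole as 100% inhibition.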

[2] = Confirmation and Secondary Assay for Modulators of Hemoglobin Beta Chain Splicing at IVS2 654 locus (AID 910; active = well fitted curve in the direction sought with a large enough effect; an effect the other way counts as inactive or inconclusive;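 also: HeLa cells stably carrying EGFP split by mutant beta-globin IVS2-654 intron; % of control where 0% means no effect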)
How it was run: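 HeLa cells stably expressing EGFP interrupted by β-globin IVS2-654 intron, seeded overnight in Opti-MEM/2% FCS, then treated 2 days at 37 °C. Restored splicing read as total peak GFP intensity per well by laser scanning cytometry (488 nm excitation, 500–520 nm emission); 500 nM antisense PNA as control.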

[3] = Confirmation and Secondary Assay for Modulators of Hemoglobin Beta Chain Splicing at IVS2 705 locus (AID 930; active = well fitted curve in the direction sought with a large enough effect; an effect the other way counts as inactive or inconclusive;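 also: HeLa cells stably expressing the EGFP-705 splicing reporter; GFP fluorescence per well restored by corrected splicing of the IVS2-705 intron in EGFP; % of control where 0% means no effect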)
How it was run: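 First, HeLa EGFP-705 cells are seeded at 500/well in Optimem with 2% FCS and left overnight. Next, compound or DMSO is added for 2 days. Finally wells are laser-scanned and total peak GFP intensity scored.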

[4] = qHTS Assay for Lipid Storage Modulators (AID 1519); conditions: Drosophila S3 cells, BODIPY lipid droplet/cell ratio, laser cytometry, cells loaded with oleic acid
How it was run: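 Cells seeded at 5,000 per well were treated with compounds over a concentration series and loaded with oleic acid (400 uM, as added). Lipid droplet fluorescence (488 nm excitation, 500-530 nm channel) was read by laser-scanning cytometry and normalized to 20 uM Triacsin C.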

[5] = molecular target: Estrogen receptor (Homo sapiens) (UniProt P03372); assay: qHTS assay for small molecule antagonists of estrogen receptor alpha signaling (AID 588513; active = well fitted curve in the direction sought with a large enough effect in the signal ratio, with a control signal flat, not every such curve was filed as active; the % refers to the signal ratio; also: % is scaled to controls: 0 for no effect and ±100 for the full control effect)
Estrogen receptor (Homo sapiens), sequence (P03372 whole entry, looked up): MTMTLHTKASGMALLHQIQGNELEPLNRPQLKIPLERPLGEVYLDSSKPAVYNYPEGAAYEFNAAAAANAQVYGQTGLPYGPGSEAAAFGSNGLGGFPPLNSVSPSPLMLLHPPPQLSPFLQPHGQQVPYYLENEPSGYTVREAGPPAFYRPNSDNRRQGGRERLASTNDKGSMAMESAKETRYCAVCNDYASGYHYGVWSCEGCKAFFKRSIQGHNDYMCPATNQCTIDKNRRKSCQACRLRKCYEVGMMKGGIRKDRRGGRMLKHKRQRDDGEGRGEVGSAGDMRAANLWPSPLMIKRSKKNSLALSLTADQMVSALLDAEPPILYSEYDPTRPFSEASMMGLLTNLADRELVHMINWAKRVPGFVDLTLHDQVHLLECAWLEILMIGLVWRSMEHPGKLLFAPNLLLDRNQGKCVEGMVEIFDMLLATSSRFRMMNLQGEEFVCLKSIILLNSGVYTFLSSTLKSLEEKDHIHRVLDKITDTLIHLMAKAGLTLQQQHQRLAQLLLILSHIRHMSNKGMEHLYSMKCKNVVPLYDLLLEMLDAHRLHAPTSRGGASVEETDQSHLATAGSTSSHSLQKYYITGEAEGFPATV
How it was run: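 Beta-lactamase reporter, antagonist mode, HEK 293 GripTite cells; 0.5nM E2 stimulus, 18 h, 37 C; CCF4 dye 2 h RT; fluorescence. IC50 and efficacy from Hill fits, normalized to E2 and DMSO.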

[6] = molecular target: Estrogen receptor (Homo sapiens) (UniProt P03372); assay: qHTS assay for small molecule agonists of estrogen receptor alpha signaling (AID 588514);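 also: 0% = vehicle only and 100% = reference agonist; nearly all actives have a fitted effect of over 70% in size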
How it was run: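 Fluorescence from CCF4 cleavage reports ER-alpha-driven beta-lactamase expression in HEK 293 cells treated 18 hrs at 37 C. Data normalized to 17-beta-estradiol (20 nM) and DMSO, fitted to Hill equation.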

[7] = molecular target: Androgen receptor (Homo sapiens) (UniProt P10275); assay: qHTS assay for small molecule agonists of androgen receptor signaling (AID 588515; active = well fitted curve in the direction sought with a large enough effect in the signal ratio, with a control signal flat; the % refers to the signal ratio; also: % is scaled to controls: 0 for no effect and ±100 for the full control effect); conditions: AR-UAS-bla HEK293, beta-lactamase ratio, agonist 16 h; stronger effect = higher value
Androgen receptor (Homo sapiens), sequence (P10275 whole entry, looked up): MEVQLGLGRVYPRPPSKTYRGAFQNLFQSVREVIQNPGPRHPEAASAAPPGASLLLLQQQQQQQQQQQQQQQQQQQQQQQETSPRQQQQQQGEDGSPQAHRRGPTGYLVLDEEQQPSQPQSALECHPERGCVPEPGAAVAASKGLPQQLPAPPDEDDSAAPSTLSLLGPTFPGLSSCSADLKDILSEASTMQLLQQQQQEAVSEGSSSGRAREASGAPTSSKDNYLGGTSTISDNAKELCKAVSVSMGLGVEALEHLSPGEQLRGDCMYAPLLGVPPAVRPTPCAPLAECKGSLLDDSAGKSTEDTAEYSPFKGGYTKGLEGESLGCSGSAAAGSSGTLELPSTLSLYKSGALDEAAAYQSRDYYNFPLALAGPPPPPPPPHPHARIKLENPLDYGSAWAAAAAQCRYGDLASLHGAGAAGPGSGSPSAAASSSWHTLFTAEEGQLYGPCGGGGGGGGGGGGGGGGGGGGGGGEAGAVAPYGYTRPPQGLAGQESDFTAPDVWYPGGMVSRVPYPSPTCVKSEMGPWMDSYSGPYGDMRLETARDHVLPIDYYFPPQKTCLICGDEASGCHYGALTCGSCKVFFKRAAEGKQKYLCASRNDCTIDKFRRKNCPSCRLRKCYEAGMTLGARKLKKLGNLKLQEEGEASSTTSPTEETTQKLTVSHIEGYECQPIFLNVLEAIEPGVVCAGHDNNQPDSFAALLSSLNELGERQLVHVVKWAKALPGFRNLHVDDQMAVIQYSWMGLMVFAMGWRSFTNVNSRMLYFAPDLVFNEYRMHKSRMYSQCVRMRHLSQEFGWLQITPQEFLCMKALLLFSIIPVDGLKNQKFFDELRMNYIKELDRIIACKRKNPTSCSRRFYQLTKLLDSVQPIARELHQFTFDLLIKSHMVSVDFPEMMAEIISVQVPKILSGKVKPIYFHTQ
How it was run: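 Stimulation of an AR-responsive β-lactamase reporter in GripTite HEK293 cells was measured after 16 h compound exposure at 37 °C, via CCF4 fluorescence after 2 h RT. EC50 from Hill fits, normalized to R1881 at 30 nM.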

[8] = molecular target: Androgen receptor (Homo sapiens) (UniProt P10275); assay: qHTS assay for small molecule antagonists of androgen receptor signaling (AID 588516; active = well fitted curve in the direction sought with a large enough effect in the signal ratio, with a control signal flat, not every such curve was filed as active; the % refers to the signal ratio; also: % is scaled to controls: 0 for no effect and ±100 for the full control effect)
How it was run: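 HEK293 AR-UAS-bla cells, 10% dialyzed FBS medium; cpd titration + R1881 10 nM final, 16 h 37 C; CCF4 2 h RT; FRET ratio; IC50/efficacy via Hill fit.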

[9] = molecular target: Bile acid receptor (Homo sapiens) (UniProt Q96RI1); assay: qHTS assay for small molecule antagonists of farnesoid X receptor signaling (AID 588526); also: % is scaled to controls: 0 for no effect and ±100 for the full control effect
How it was run: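 Antagonist mode: titrated compounds tested against chenodeoxycholic acid stimulation (normalized to 50 uM CDCA and DMSO) in GeneBLAzer HEK293T cells for 16 h. Beta-lactamase read by CCF4 fluorescence; IC50 from Hill fits.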

[10] = molecular target: Glucocorticoid receptor (Homo sapiens) (UniProt P04150); assay: qHTS assay for small molecule agonists of glucocorticoid receptor signaling (AID 588532; active = well fitted curve in the direction sought with a large enough effect in the signal ratio, with a control signal flat; the % refers to the signal ratio;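 also: 100% = dexamethasone at 0.1 µM and 0% = DMSO only wells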); conditions: HeLa MMTV-bla, beta-lactamase ratio, agonist, 18 h; stronger effect = higher value; percent of dexamethasone control, DMSO zero
Glucocorticoid receptor (Homo sapiens), sequence (P04150 whole entry, looked up): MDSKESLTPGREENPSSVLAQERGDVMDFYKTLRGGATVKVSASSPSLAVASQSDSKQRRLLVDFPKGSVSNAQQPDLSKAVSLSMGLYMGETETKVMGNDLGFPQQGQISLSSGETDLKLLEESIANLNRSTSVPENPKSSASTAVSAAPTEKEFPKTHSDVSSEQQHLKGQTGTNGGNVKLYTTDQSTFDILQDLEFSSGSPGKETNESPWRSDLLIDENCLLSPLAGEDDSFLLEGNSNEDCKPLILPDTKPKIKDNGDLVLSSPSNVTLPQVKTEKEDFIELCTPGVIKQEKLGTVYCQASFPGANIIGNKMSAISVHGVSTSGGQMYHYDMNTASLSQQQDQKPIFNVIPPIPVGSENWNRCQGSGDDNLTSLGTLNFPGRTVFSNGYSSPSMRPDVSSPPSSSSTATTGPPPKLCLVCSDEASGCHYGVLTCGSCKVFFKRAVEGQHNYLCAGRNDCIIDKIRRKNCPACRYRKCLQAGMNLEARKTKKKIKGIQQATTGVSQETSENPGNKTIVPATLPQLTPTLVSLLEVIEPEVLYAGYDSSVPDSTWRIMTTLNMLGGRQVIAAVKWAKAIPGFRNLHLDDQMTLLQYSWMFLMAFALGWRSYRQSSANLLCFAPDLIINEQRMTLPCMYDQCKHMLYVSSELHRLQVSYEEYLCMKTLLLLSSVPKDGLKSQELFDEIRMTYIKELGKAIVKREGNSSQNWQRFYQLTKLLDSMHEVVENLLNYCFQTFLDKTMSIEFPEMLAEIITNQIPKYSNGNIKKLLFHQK
How it was run: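 MMTV-bla HeLa beta-lactamase reporter cells in 1% charcoal/dextran FBS medium, compounds up to 92 uM for 18 h at 37 C, CCF4 readout; normalized to 0.1 uM dexamethasone (100%), EC50 and efficacy from Hill fits.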

[11] = molecular target: Glucocorticoid receptor (Homo sapiens) (UniProt P04150); assay: qHTS assay for small molecule antagonists of glucocorticoid receptor signaling (AID 588533; active = well fitted inhibition curve with a large enough effect in the signal ratio, with a control signal flat, not every such curve was filed as active; the % refers to the signal ratio; also: % is scaled to controls: 0 for no effect and ±100 for the full control effect)
How it was run: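 Antagonist-mode qHTS: compound titrations added to GRE-bla HeLa cells, then dexamethasone 2 nM final; 18 h, 37 C. CCF4 FRET fluorescence normalized to dexamethasone and DMSO; IC50 from Hill fit.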

[12] = molecular target: Peroxisome proliferator-activated receptor delta (Homo sapiens) (UniProt Q03181); assay: qHTS assay for small molecule agonists of peroxisome proliferator-activated receptor delta signaling (AID 588534);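 also: 0% = DMSO basal wells and 100% = positive control agonist at 10 µM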
Peroxisome proliferator-activated receptor delta (Homo sapiens), sequence (Q03181 whole entry, looked up): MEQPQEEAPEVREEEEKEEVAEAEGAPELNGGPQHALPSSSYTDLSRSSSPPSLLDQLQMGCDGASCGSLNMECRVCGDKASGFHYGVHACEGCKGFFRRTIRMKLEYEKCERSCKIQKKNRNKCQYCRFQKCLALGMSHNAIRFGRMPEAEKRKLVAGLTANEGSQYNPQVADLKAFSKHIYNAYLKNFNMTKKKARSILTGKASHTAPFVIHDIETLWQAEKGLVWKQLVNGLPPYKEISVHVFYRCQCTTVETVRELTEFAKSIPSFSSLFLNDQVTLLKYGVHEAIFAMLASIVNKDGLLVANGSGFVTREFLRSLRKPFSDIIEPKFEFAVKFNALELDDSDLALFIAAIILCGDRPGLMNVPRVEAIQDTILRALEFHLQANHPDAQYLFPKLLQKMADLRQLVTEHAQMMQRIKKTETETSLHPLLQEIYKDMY
How it was run: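 EC50 and efficacy values derive from Hill fits of a concentration series in a beta-lactamase reporter cell assay. Exposure is 18 hrs at 37 C, with CCF4 fluorescence as the readout.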

[13] = qHTS assay for small molecule antagonists of peroxisome proliferator-activated receptor delta signaling (AID 588535; active = well fitted inhibition curve with a large enough effect in the signal ratio, with a control signal flat, not every such curve was filed as active; the % refers to the signal ratio;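 as to max response: cells co-treated with a PPAR-delta agonist as stimulator during compound exposure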); conditions: HEK293T PPARd-UAS-bla, beta-lactamase FRET ratio, 18 h; 460 nm channel
How it was run: (§1)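 Beta-lactamase reporter read-out (405 nm excitation, 460/530 nm emission) after CCF4 loading for 2 hrs at RT. HEK293T PPAR-delta-UAS-bla cells, 2% charcoal/dextran FBS, compounds for 18 hrs at 37 C. Hill fit gave IC50 and efficacy.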

[14] = molecular target: Peroxisome proliferator-activated receptor delta (Homo sapiens) (UniProt Q03181); assay: as above
How it was run: as §1

[15] = molecular target: Peroxisome proliferator-activated receptor gamma (Homo sapiens) (UniProt P37231); assay: qHTS assay for small molecule agonists of peroxisome proliferator-activated receptor gamma signaling (AID 588536; active = well fitted curve in the direction sought with a large enough effect in the signal ratio, with a control signal flat, not every such curve was filed as active; the % refers to the signal ratio;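 also: 0% = DMSO basal wells and 100% = rosiglitazone at 2 µM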)
How it was run: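 Beta-lactamase reporter read-out: CCF4 fluorescence (ex 405, em 460/530 nm) after 2 h at RT. HEK293 GeneBLAzer cells were treated for 16 h at 37 C. Hill fits gave EC50 and efficacy versus 2 uM rosiglitazone (100%) and DMSO (0%).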

[16] = molecular target: Vitamin D3 receptor (Homo sapiens) (UniProt P11473); assay: qHTS assay for small molecule antagonists of vitamin D receptor signaling (AID 588541)
Vitamin D3 receptor (Homo sapiens), sequence (P11473 whole entry, looked up): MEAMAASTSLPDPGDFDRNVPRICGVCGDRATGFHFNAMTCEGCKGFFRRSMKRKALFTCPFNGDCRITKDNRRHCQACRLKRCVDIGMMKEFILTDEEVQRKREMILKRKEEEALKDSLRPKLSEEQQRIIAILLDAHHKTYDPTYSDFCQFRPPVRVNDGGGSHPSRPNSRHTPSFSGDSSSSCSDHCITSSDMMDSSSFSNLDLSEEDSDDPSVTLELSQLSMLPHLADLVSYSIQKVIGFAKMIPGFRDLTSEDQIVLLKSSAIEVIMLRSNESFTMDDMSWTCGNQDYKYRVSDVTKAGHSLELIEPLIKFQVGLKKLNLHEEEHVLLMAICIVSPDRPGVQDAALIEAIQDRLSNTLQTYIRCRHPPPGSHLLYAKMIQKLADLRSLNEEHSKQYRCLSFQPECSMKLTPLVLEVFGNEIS
How it was run: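 VDR-UAS-bla HEK293T cells in 2% charcoal-stripped FBS were stimulated with 1-alpha,25-dihydroxyvitamin D3 (3 nM final) plus compound for 16 h at 37 C. The beta-lactamase CCF4 readout was normalized to 50 nM agonist and DMSO, and Hill fits gave IC50.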

[17] = molecular target: Vitamin D3 receptor (Homo sapiens) (UniProt P11473); assay: qHTS assay for small molecule agonists of vitamin D receptor signaling (AID 588543);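 also: 0% = DMSO basal and 100% = reference agonist control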
How it was run: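 β-lactamase reporter, VDR-UAS-bla HEK293T, agonist mode. Cells plated 5 h at 37 °C, compound titration 16 h at 37 °C, CCF4 dye 2 h RT, ratio 460/530 nm. Hill fit → EC50, efficacy vs 50 nM 1α,25-(OH)2D3.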

[18] = qHTS assay for small molecule agonists of retinoid X receptor alpha signaling (AID 588544); conditions: HEK293T RXRa-UAS-bla, beta-lactamase reporter, 18 h; 530 nm emission;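 as to activation: 0% = DMSO basal wells and 100% = reference agonist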
[19] = molecular target: Retinoic acid receptor RXR-alpha (Homo sapiens) (UniProt P19793); assay: as above
Retinoic acid receptor RXR-alpha (Homo sapiens), sequence (P19793 whole entry, looked up): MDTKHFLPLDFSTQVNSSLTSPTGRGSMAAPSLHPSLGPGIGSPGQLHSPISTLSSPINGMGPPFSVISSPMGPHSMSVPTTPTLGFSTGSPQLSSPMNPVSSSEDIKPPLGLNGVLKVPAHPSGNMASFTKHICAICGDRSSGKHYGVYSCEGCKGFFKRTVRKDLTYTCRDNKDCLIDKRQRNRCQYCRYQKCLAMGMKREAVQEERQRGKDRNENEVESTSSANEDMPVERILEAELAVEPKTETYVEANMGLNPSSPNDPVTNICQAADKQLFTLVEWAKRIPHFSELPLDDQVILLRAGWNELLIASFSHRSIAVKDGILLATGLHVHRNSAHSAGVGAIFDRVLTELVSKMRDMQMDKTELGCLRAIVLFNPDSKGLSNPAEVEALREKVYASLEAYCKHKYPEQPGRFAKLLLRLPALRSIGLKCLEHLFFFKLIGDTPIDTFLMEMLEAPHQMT

[20] = molecular target: Thyroid hormone receptor beta (Homo sapiens) (UniProt P10828); assay: qHTS assay for small molecule agonists of thyroid hormone receptor beta signaling (AID 588545);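 also: 0% = DMSO only and 100% = 10 nM T3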
Thyroid hormone receptor beta (Homo sapiens), sequence (P10828 whole entry, looked up): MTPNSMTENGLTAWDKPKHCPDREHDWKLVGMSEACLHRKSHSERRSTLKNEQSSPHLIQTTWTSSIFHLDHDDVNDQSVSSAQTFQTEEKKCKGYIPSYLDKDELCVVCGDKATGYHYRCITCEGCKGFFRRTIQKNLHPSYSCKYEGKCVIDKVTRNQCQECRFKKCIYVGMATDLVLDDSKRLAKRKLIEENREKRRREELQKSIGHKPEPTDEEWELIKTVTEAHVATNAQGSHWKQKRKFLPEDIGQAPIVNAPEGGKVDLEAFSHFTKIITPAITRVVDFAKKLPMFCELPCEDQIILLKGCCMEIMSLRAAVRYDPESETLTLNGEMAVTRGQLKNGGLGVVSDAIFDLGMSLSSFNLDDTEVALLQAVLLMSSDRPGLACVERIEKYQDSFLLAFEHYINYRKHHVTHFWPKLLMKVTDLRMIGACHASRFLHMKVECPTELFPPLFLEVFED
How it was run: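 Stimulation of a TR-driven beta-lactamase reporter was quantified in GripTite HEK 293 cells. Compound series ran for 18 hrs; curves were normalized to T3 and DMSO controls and fitted to yield EC50.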

[21] = qHTS assay for small molecule antagonists of retinoid X receptor alpha signaling (AID 588546; active = well fitted inhibition curve with a large enough effect in the signal ratio, with a control signal flat, not every such curve was filed as active; the % refers to the signal ratio); conditions: HEK293T RXRa-UAS-bla, beta-lactamase ratio, antagonist mode; measured here: W530 green channel, cytotoxicity proxy
How it was run: (§2)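 Beta-lactamase reporter inhibition, read as CCF4 fluorescence ratio (ex 405, em 460/530 nm) after 2 h at RT. HEK293T UAS-bla cells, 2500/well, were stimulated with 9-cis-RA at 500 or 100 nM final alongside test compound for 18 h at 37 C.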

[22] = molecular target: Retinoic acid receptor RXR-alpha (Homo sapiens) (UniProt P19793); assay: as above; conditions: HEK293T RXRa-UAS-bla, beta-lactamase ratio, antagonist mode
How it was run: as §2

[23] = molecular target: Thyroid hormone receptor beta (Homo sapiens) (UniProt P10828); assay: qHTS assay for small molecule antagonists of thyroid hormone receptor beta signaling (AID 588547; active = well fitted inhibition curve with a large enough effect in the signal ratio, with a control signal flat, not every such curve was filed as active; the % refers to the signal ratio); conditions: TR-UAS-bla HEK293, beta-lactamase ratio, antagonist mode, 18 h
How it was run: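 TR-UAS-bla GripTite HEK293 cells in 2% charcoal/dextran FBS medium; compounds 0.59 nM to 92 uM with T3 at 0.4nM final, 18 h at 37 C. Beta-lactamase read by CCF4 fluorescence (460/530 nm); Hill fits gave IC50 and efficacy.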

[24] = qHTS assay for small molecule agonists of the antioxidant response element (ARE) signaling pathway (AID 651741; active = well fitted activation curve with a large enough effect in the signal ratio; the % refers to the signal ratio; also: % of control where 0% means no effect)
How it was run: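 HepG2 ARE-bla reporter cells, 2,000/well; 5 h settle at 37 C/5% CO2; compound pin transfer (23 nL, DMSO); 16 h at 37 C; LiveBLAzer B/G FRET substrate, 2 h RT; fluorescence intensity read.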

[25] = qHTS assay for small molecule activators of the p53 signaling pathway (AID 651743; active = well fitted activation curve with a large enough effect in the signal ratio, not every such curve was filed as active; the % refers to the signal ratio; also: % of control where 0% means no effect); conditions: HCT-116 p53RE-bla, beta-lactamase FRET ratio, 16 h; activation: stronger effect = higher value
How it was run: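 Reporter: beta-lactamase driven by p53 response elements, stably integrated in HCT-116 cells. Cells seeded at 4,000/well, 5 h preincubation, compound (DMSO) 16 h at 37 C; B/G FRET substrate 2 h RT; fluorescence intensity read.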

[26] = qHTS assay for small molecule activators of the nuclear factor-kappa B (NF-kB) signaling pathway (AID 651749; active = well fitted activation curve with a large enough effect in the signal ratio; the % refers to the signal ratio; also: % of control where 0% means no effect); conditions: NF-kB-bla ME-180 cells, beta-lactamase FRET ratio, 16 h; activation: stronger effect = higher value
How it was run: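 NF-kB-bla ME-180 cells, 2,000/well; 23 nL compound or DMSO pinned; 16 hr, 37C/5% CO2; beta-lactamase FRET read-out.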

[27] = qHTS assay for environmental chemicals that activate the Aryl hydrocarbon Receptor (AhR) signaling pathway (AID 651777; active = well fitted curve in the direction sought with a large enough effect; an effect the other way counts as inactive or inconclusive; also: % of control where 0% means no effect; nearly all actives have a fitted effect of over 15% in size); conditions: 1A2-DRE human hepatoma cells, luciferase, 24 h; activation: stronger effect = higher value
How it was run: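 Quantitative HTS in stably transfected human liver-derived cells whose luciferase gene sits downstream of the CYP1A2 promoter and dioxin response element. After 24 hr exposure at 37 C, One-Glo luminescence was measured.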

[28] = molecular target: Peroxisome proliferator-activated receptor alpha (Homo sapiens) (UniProt Q07869); assay: qHTS assay for small molecule agonists of the peroxisome proliferator-activated receptor alpha (PPARalpha) signaling pathway (AID 651778; active = well fitted curve in the direction sought with a large enough effect; an effect the other way counts as inactive or inconclusive; also: % of control where 0% means no effect); conditions: PathHunter PPARalpha complementation, chemiluminescence, 6 h; stronger effect = higher value
Peroxisome proliferator-activated receptor alpha (Homo sapiens), sequence (Q07869 whole entry, looked up, the tested form may be a part): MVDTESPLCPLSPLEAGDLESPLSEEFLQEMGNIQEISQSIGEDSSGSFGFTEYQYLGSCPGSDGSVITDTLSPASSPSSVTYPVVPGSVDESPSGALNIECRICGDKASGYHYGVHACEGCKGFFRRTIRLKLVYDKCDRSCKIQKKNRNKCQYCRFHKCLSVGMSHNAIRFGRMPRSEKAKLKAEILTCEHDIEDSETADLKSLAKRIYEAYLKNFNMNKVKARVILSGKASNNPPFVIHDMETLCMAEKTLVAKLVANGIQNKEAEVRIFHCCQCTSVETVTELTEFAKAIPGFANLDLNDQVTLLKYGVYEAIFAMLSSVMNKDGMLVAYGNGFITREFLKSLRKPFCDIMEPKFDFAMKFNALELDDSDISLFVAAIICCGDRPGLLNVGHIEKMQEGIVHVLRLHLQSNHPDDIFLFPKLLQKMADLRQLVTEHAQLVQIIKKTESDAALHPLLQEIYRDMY
How it was run: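 Enzyme-fragment complementation assay in which ligand-bound PPARalpha translocates and forms an active enzyme that generates chemiluminescence. Cells were plated overnight, exposed to compound for 6 hr at 37 C, and then given detection reagent for 60 min at room temperature.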

[29] = qHTS assay for small molecule agonists of the antioxidant response element (ARE) signaling pathway measured by Nrf2-dependant transcriptional activity (AID 720636; active = well fitted curve in the direction sought with a large enough effect in the repeat runs; an effect the other way counts as inactive or inconclusive; also: % of control where 0% means no effect)
How it was run: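 Quantitative HTS format in HepG2 cells stably expressing an ARE-luciferase reporter; 16 hr compound treatment at 37 C, luciferase signal detected with ONE-Glo.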

[30] = qHTS assay for small molecule agonists of the antioxidant response element (ARE) signaling pathway measured by Nrf2-dependant transcriptional activity - cell viability counter screen (AID 720653; active = well fitted curve in the direction sought with a large enough effect in the repeat runs; an effect the other way counts as inactive or inconclusive; also: % is scaled to controls: 0 for no effect and ±100 for the full control effect); conditions: ARE-bla HepG2 viability, CellTiter-Glo ATP luminescence, 16 h; stronger effect = lower value
How it was run: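 ARE-bla HepG2 cells treated with compounds for 16 h at 37C; this counter screen measures viability as intracellular ATP by CellTiter-Glo luminescence after 30 min at room temperature.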

[31] = qHTS assay for cell viability of HEK293 cells (AID 743288; active = well fitted curve in the direction sought with a large enough effect; an effect the other way counts as inactive or inconclusive; also: % is scaled to controls: 0 for no effect and ±100 for the full control effect; nearly all actives have a fitted effect of over 50% in size); conditions: ATP luminescence (CellTiter-Glo), 18 h; max response: stronger effect = lower value
How it was run: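 ATP luminescence (CellTiter-Glo) reports metabolically competent cell number after parental HEK293 cells, 2,000/well, were treated with DMSO-dissolved compounds for 18 h at 37 C; reagent incubation 30 min, room temperature.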

[32] = qHTS assay for cell viability of the p53RE-bla HCT-116 cell line (AID 743292; active = well fitted curve in the direction sought with a large enough effect; an effect the other way counts as inactive or inconclusive; also: % is scaled to controls: 0 for no effect and ±100 for the full control effect; nearly all actives have a fitted effect of over 55% in size)
How it was run: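 Viability of compound-treated p53RE-bla HCT-116 cells is taken from ATP-dependent luciferase luminescence. Treatment lasts 16 h at 37 C after a 5 h settling period; detection follows 30 min at room temperature.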

[33] = molecular target: Nuclear receptor subfamily 1 group I member 2 (Rattus norvegicus) (UniProt Q9R1A7); assay: qHTS assay for small molecule activators of the rat pregnane X receptor (rPXR) signaling pathway (AID 651751; call rule not given here; also: 0% is about no effect); conditions: rPXR reporter cells, luciferase (One-Glo), 24 h
Nuclear receptor subfamily 1 group I member 2 (Rattus norvegicus), sequence (Q9R1A7 whole entry, looked up): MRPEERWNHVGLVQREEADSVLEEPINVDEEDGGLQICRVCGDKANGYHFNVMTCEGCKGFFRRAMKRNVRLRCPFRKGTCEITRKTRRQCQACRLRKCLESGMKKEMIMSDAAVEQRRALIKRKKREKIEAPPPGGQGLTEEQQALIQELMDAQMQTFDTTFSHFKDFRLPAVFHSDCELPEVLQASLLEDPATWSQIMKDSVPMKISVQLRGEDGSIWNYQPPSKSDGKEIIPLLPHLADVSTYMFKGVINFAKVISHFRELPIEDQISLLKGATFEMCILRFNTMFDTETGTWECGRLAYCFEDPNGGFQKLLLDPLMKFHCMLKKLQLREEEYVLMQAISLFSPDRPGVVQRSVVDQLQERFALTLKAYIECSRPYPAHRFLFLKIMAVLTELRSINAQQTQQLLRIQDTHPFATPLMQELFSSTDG

[34] = qHTS assay for small molecule activators of the human pregnane X receptor (PXR) signaling pathway (AID 720659; call rule not given here; also: 0% is about no effect)

CCS(=O)CCSP(=O)(OC)OC (stereo unspecified)
34.5%: max response [13]
3.47%: max response ([4]; measured here: lipid channel max response)
-13.5%: max response [18]
0.72%: max response ([4]; measured here: cell count channel max response)
inactive: Potency [1] | Potency [2] | Potency [3] | activity change, negative = inhibition ([4]; at 57.5 µM (top of the series)) -0.0729% | Potency [5] | Potency [6] | activation [7] 7.09% | Potency [8] | outcome [9] | activation [10] 2.31% | Potency [11] | outcome [12] | Potency [14] | outcome [15] | outcome [16] | outcome [17] | Potency [19] | outcome [20] | max response [22] 8.07% | activity change % (negative = inhibition) [23] -3.19% | Potency [24] | activation [25] -0.772% | activation [26] -0.59% | activation [27] -0.491% | max response [28] -0.0185% | outcome [29] | max response [30] -6.55% | max response [31] -4.96% | Potency [32] | max response [33] -2.51% | outcome [34]
-0.327%: max response [21]
